An excerpt weighted towards active compounds, which were near 0.5% of everything screened.
TSHR antag: Antagonists of the Thyroid Stimulating Hormone Receptor: HTS campaign | Thyrotropin receptor (Homo sapiens), P16473 | TSHR-expressing cells, TSH-stimulated cAMP HTRF, 2 h; active compounds read low | activity change, negative = inhibition, % at 11.5 µM | 330,000 tested, 0.2% active | AID 504810, 2011;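 active = activity change below a set negative limit, meaning inhibition stronger than a set level, cut at about -70% in these data; inconclusive = activity change between two set negative limits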
Target sequence (P16473 whole entry, looked up): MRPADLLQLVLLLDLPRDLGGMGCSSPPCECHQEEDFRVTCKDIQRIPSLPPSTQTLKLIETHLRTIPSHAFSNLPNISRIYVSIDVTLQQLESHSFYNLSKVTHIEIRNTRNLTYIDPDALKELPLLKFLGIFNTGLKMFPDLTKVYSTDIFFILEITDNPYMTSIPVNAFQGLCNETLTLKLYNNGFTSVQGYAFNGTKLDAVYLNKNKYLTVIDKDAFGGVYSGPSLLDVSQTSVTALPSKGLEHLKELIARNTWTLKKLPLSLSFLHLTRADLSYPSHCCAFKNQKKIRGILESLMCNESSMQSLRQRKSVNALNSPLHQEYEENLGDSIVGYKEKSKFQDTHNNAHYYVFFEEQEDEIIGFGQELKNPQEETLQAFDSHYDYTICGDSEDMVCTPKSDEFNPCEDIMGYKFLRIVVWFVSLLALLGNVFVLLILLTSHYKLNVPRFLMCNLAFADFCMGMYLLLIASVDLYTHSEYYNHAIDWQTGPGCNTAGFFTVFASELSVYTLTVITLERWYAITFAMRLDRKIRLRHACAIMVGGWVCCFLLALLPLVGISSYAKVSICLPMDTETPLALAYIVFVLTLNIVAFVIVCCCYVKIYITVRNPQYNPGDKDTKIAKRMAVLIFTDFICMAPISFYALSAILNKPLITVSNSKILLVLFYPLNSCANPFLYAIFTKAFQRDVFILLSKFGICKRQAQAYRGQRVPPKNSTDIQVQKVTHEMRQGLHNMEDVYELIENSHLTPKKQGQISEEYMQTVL
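Inhibition of cAMP made by TSHR-expressing cells under TSH stimulation (4nM final, EC80; 2 h, 37 deg C) is quantified with a one-step lysis HTRF kit, anti-cAMP cryptate versus cAMP-d2.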
Mm-Cpn inhibitor: Inhibitors of TCP-1 ring complex (TRiC) of Methanococcus maripaludis (MmCpn): qHTS; Potency, µM (titrated, usually from 76.9 µM), usual class: inhibitors; Chaperonin Mm-Cpn (Methanococcus maripaludis); 330,000 tested, 0.031% active; purified Mm-Cpn ATPase, ADP Transcreener TR-FRET; AID 504842, 2011; note: nearly all actives have a fitted effect of over 80% in size
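Measured: ADP formation by purified Mm-CPN. Conditions: 25 nM protein, 10 uM ATP, Tris pH 7.4 with Mg2+, K+ and DTT, 37°C for 30 min. Detection: Transcreener HTRF after 30 min at room temperature.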
B2AR arrestin: qHTS assay of beta-arrestin-biased ligands of beta2-adrenergic receptor | Beta-2 adrenergic receptor (Homo sapiens), P07550 | beta-arrestin recruitment to beta2AR, cell-based reporter | Potency, µM (series often up to 46.1 µM), usual class: activators | 330,000 tested, 0.02% active | AID 492947, 2010; note: nearly all actives have a fitted effect of over 65% in size
TCR activator: Activators of T cell receptors: qHTS campaign | primary human leukocytes, anti-CD3, IL-2 HTRF, 48 h | Potency, µM (highest dose often 9.22 µM), usual class: activators | 330,000 tested, under 10 active | AID 504894, 2011
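48 hr co-incubation of compounds, a-CD3 beads and primary human leukocytes; IL-2 quantified homogeneously by HTRF with anti-IL-2 K and d2 conjugates.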
CCT chaperon mod: High-Throughput Screening for Modulators of Cytosolic Chaperonin Activity; purified chaperonin ATPase assay, HTRF ADP detection, 30 min; activity change, % (no concentration beside the values), hits read low; 360,000 tested, 0.3% active; in the data active = activity change below about -30%
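We incubate TRiC, 40 or 20 nM final, with library compounds at 76 uM and 10 uM ATP for 30 min at 37 °C. ADP formed is detected with Transcreener HTRF reagents after 30 min at room temperature.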
Of the large screens only hits and unclear results are named; the others gave an inactive call. Unless noted, calls come from the whole dose curve; as a rule, active = well fitted curve in the direction sought with a large enough effect; inconclusive = small, poorly fitted or top-dose-only effect, or another doubt; inactive = no such curve, though single readings can be large; an effect the other way counts as inactive or inconclusive.

COc1ccc(NC(=O)CSc2nc3[nH]c(=O)[nH]c(=O)c3s2)cc1OC	TSHR antag -73
CC(C)(C)n1nnnc1C(c1ccccc1)N1CCc2ccccc2C1 (configuration not stated)	CCT chaperon mod -57
O=C1CCC(=O)N1CNc1ccc(Oc2ccccc2)cc1	CCT chaperon mod -36 (no result: TSHR antag, Mm-Cpn inhibitor, B2AR arrestin, TCR activator)
Cc1ccc(S(=O)(=O)NCCn2c(C)cc3ccccc32)cc1	Mm-Cpn inhibitor inconclusive (no result: TCR activator, CCT chaperon mod)
CCCCOc1ccc(/C=N/Nc2cc(N3CCOCC3)nc(C)n2)cc1	TSHR antag -118 (no result: TCR activator)
COc1cccc(NC(=O)Nc2nc(-c3ccc(OC)c(OC)c3)cs2)c1	TSHR antag -93.9
CCOc1ccc(NC(=O)CN(C)CC(=O)Nc2cc(Cl)ccc2C#N)cc1OCC	none
Cc1oncc1-c1csc(-c2ccccc2Cl)n1	none
COc1ccc(C)cc1NC(=O)COC(=O)Cc1ccc(-c2ccccc2)cc1	none
COc1cc2ccccc2cc1C(=O)N/N=C/c1cccnc1	CCT chaperon mod -35
COc1cc(/C=C(\C#N)c2nc3ccccc3s2)cc([N+](=O)[O-])c1O	TSHR antag -71.0
CCOc1c(C)cnc2c1c(=O)n(Cc1ccccc1Cl)c(=O)n2C	none
Cc1ccsc1-c1nc(CSCC(=O)N2CCN(c3ccccc3)CC2)c(C)o1	TSHR antag -70.7
CCCn1c2ccccc2c2cnn(CC(=O)NCCN(CC)CC)c(=O)c21	none
O=C1C=C(NC2CCCC2)CC(c2ccccc2)C1 (configuration not stated)	B2AR arrestin 3.55µM
C=CCN1C(=O)/C(=C\c2ccc(OC(=O)c3ccco3)c(OC)c2)SC1=S	CCT chaperon mod -84
COC(=O)[C@@]1(Cc2ccccc2)[C@H]2C(=O)N(C)C(=O)[C@H]2[C@H]2CN=C(SCc3ccc(Cl)cc3)N21	none
CC1CCCCC1NC(=S)NC(=O)c1sc2ccccc2c1Cl (configuration not stated)	Mm-Cpn inhibitor inconclusive, CCT chaperon mod -46.9
O=[S@]1Oc2ccccc2-c2ccccc21	CCT chaperon mod -71 (no result: TSHR antag, Mm-Cpn inhibitor, B2AR arrestin)
Cc1ccc(C)c(N2CCN(C(=O)CCS(=O)(=O)c3ccc4c(c3)CCN4C(=O)C3CC3)CC2)c1	TSHR antag -82
Cc1ccc(-c2ccnc(-c3ccc(O)cc3)n2)cc1	CCT chaperon mod -38
Cc1c(C(=O)N2CCOCC2)c(S(=O)(=O)Nc2ccc(F)cc2)c(C)n1C	none
CCN1C(C(=O)c2ccccc2)=C(Nc2ccccc2C)c2ccccc2S1(=O)=O	TSHR antag -78.8
CC(C)c1ccc(Nc2n[nH]c(=S)s2)cc1	CCT chaperon mod -63 (no result: TSHR antag, Mm-Cpn inhibitor, B2AR arrestin, TCR activator)
CCOC(=O)C1CCN(C(=O)CCS(=O)(=O)c2ccc3c(c2)CC(C)N3C(=O)CC)CC1 (configuration not stated)	none
Cc1nc(N/N=C/c2cccnc2)cc(N2CCOCC2)n1	none (no result: TSHR antag, Mm-Cpn inhibitor, B2AR arrestin, TCR activator)
CCCn1c(=N)n(CC(=O)c2ccc([N+](=O)[O-])cc2)c2ccccc21	none
COc1cccc(OCc2cc(C(=O)N3CCC(c4ccncc4)CC3)no2)c1	none
O=C(NCCC1=CCCCC1)C(=O)NCC1OCCCN1S(=O)(=O)c1cc(F)ccc1F (configuration not stated)	TSHR antag -96
Cc1cc(N/N=C/c2ccc(O)cc2O)nc(N2CCOCC2)n1	none
CCN(CC)CCNC(=O)c1cn(C)c2ccc(S(=O)(=O)N(C)C3CCCCC3)cc2c1=O	none
CCC1(C)NC(C(=O)O)Cc2c1[nH]c1ccccc21 (configuration not stated)	CCT chaperon mod -40 (no result: TCR activator)
O=C(CSc1nc2ccccc2[nH]1)N1CCCCC1	none (no result: TCR activator)
Cn1nc(C(=O)OCC(=O)NCCc2ccccc2)c2ccccc2c1=O	CCT chaperon mod -32
O=C(NCc1nnc(SCc2ccccc2)n1-c1ccc(F)cc1)C12CC3CC(CC(C3)C1)C2	CCT chaperon mod -68
C#CCOCCOCCOCCNc1nc(N2CCN(C(=O)CCCCCCCCCCNC(=O)[C@@H](CCC(=O)O)n3cc(CCCCCN)nn3)CC2)nc(N2CCN(C(=O)CCCCCCCCCCNC(=O)[C@H]([C@@H](C)CC)n3cc(CCCCCN)nn3)CC2)n1	Mm-Cpn inhibitor 44.7µM
CC1Cc2cc(-c3csc(NC(=O)Cc4cccs4)n3)ccc2N1S(C)(=O)=O (configuration not stated)	TSHR antag -72
CCOCCCNC(=O)C(c1ccc(OC)cc1)N(Cc1ccc2c(c1)OCO2)C(=O)c1cnccn1 (configuration not stated)	CCT chaperon mod -65 (no result: TCR activator)
COc1ccc(C(=O)Nc2ccc(N3CCN(C)CC3)cc2)cc1	none (no result: TCR activator)
O=C(NCc1nnc(SCc2ccccc2)n1-c1ccccc1)C12CC3CC(CC(C3)C1)C2	none
CCCCCn1c(Sc2ncccn2)nc2c1c(=O)[nH]c(=O)n2C	none
COC(=O)c1ccc(COn2c(=O)c(C)[n+]([O-])c3ccccc32)cc1	none
S=C1NC2(CCCCC2)N=C1c1ccccc1	none
CCCCn1nnnc1SCC(=O)c1cc(Cl)ccc1OC	none
COc1ccc(-c2csc(/C(C#N)=C\c3ccc(O)c([N+](=O)[O-])c3)n2)cc1OC	TSHR antag -72.0
COc1ccc(-c2csc(NC(C)=O)n2)cc1OC	none
CCOC(=O)C1CCN(C(=O)CCS(=O)(=O)c2ccc3c(c2)CCN3C(=O)CC)CC1	none
CCc1ccccc1N(CC(=O)N1CCc2ccccc2C1)S(C)(=O)=O	CCT chaperon mod -31
C#CCOCCOCCOCCNc1nc(N2CCN(C(=O)CCCCCCCCCCNC(=O)[C@H]([C@@H](C)CC)n3cc(CCCCCN)nn3)CC2)nc(N2CCN(C(=O)CCCCCCCCCCNC(=O)[C@H](CCCCN)n3cc(CCCC(=O)O)nn3)CC2)n1	none
Cc1ccc(CSc2nc3sc(C)c(C)c3c(=O)n2Cc2ccco2)cc1	CCT chaperon mod -31
Cc1sc2ncnc(N)c2c1C	CCT chaperon mod -55
CC(=O)Nc1ccc(NC(=O)C2CC(=O)N(c3ccc(Cl)cc3)C2)cc1 (configuration not stated)	none
CCC1CCCCN1S(=O)(=O)c1ccc(NC(=O)c2ccncc2)cc1 (configuration not stated)	none
CCC(=O)N(Cc1ccc2c(c1)OCO2)Cc1cc2cc(OC)ccc2[nH]c1=O	none
COc1cc(C(=O)NCC(=O)OCc2ccccc2Cl)cc(OC)c1OC	CCT chaperon mod -35.5
CCOc1cc(N2CCOCC2)c(OCC)cc1NC(=O)c1cccc(S(=O)(=O)N2CC(C)OC(C)C2)c1 (configuration not stated)	none (no result: TSHR antag, Mm-Cpn inhibitor, B2AR arrestin, TCR activator)
CC1(c2nnc(-c3ccc(Cl)cc3)o2)CC(c2ccc([N+](=O)[O-])cc2)=NO1 (configuration not stated)	none
CCn1c(=O)c([N+](=O)[O-])c(Cl)c2ccccc21	TSHR antag -79
Cc1ccc(Cl)c(NC(=O)COC(=O)c2nn(C)c(=O)c3ccccc23)c1Cl	CCT chaperon mod -43 (no result: TCR activator)
